{"source": "PubChem BioAssay (Tox21)", "note": "Inconclusive results are not listed. A number with no mark means an inactive call. The call rests on the fitted dose curve.", "data": [{"experiment": "qHTS assay to identify small molecule agonists of the AP-1 signaling pathway - cell viability counter screen (AID 1159525); further: nearly all actives have a fitted effect of over 55% in size", "conditions": "ME-180 AP-1-bla cells viability, ATP luminescence, 5 h; series mostly up to 76.8 µM; viability change, negative = cytotoxic: at the top concentration", "description": "National Center for Advancing Translational Sciences [NCATS]\nNIH Chemical Genomics Center [NCGC]\nU.S. Environmental Protection Agency [EPA]\nNational Institutes of Environmental Health Sciences [NIEHS]\nNational Toxicology Program [NTP]\nU.S. Food and Drug Administration [FDA]\nActivator protein-1 (AP-1), a transcription factor, plays an important role in tumor genesis by regulating genes involved in cell proliferation, differentiation, apoptosis, and angiogenesis. AP-1 activity is induced by a complex network of signaling pathways that involves extracellular signals, such as growth factors. The AP-1 protein complex formed from c-Fos and c-Jun binding to the AP-1 response element results in transcriptional activation of genes containing such elements within their promoter.\nLow molecular weight molecules have been discovered and developed to modulate various components of these signaling pathways, for example, MAP kinase inhibitors. However, many points of pathway modulation remain untested due to the lack of chemical probes making this signaling locus of general interest.\nUsing a beta-lactamase reporter-gene under control of the AP-1 response element, a cell-based assay [CellSensor(TM) AP-1-bla ME-180 developed by Invitrogen Corp.] was used to measure EGF-induced signaling. The Tox21 10K library compounds were measured for their ability to positively modulate the action of EC50 EGF on reporter gene activity. Compounds were screened in a 15-pt titration series in 1536-well format. The cytotoxicity of the Tox21 compound library against this cell line was tested in parallel by measuring the intra cellular ATP content in the same wells.\nTox21 Assay Protocol Summary:\n2500 cells/5uL in Opti-MEM medium containing 0.5% dialyzed FBS, 0.1 mM NEAA, 1 mM sodium pyruvate and 10 mM HEPES was dispensed into 1536-well black wall/clear bottom plates using a Multidrop dispenser and cells were cultured at 37 degrees Celsius overnight. Next day 23 nL of compounds dissolved in DMSO, positive controls or DMSO were delivered to each well using a pin tool. The plates were incubated at 37 degrees Celsius for 5 hours. 1 uL of LiveBLAzerTM B/G FRET substrate (Solution A+B+C+D) was added to each well using a Flying Reagent Dispenser. After incubated at room temperature for 2.5 hours the plates were measured on an EnVision plate reader at Excitation 405nm, Emission1=460nm and Emission 2=530nm. The %Activity was determined from the ratio of 460nm/530nm.\nAfter the plates were read for Beta-Lactamase assay on Envision; 3 ul Cell Titer Glo (Promega) was added to measure the cytotoxicity and the plates were then incubated at RT in dark for 30 min. The luminescence was read on ViewLux (Perkin Elmer, Shelton, CT) using 6 sec exposure. ViewLux data was expressed as relative luminescence units.\nFor primary data analysis, raw plate reads for each titration point were first normalized relative to […] EGF control (100%) and DMSO only wells (basal, 0%).\nFor primary data analysis for viability assay, raw plate reads for each titration point were first normalized Tetra n-octyl ammonium bromide control (-100%) and DMSO (control, 100%).", "values": [{"smiles": "O=Cc1c(Cl)cccc1Cl", "viability change, negative = cytotoxic": "3.88%"}, {"smiles": "OC(CCCN1CCCCC1)(c1ccccc1)c1ccccc1", "viability change, negative = cytotoxic": "1.52% [at 35.3 µM]"}, {"smiles": "CC(=O)OCC(=O)[C@H]1CC[C@H]2[C@@H]3CCC4=CC(=O)CC[C@]4(C)[C@H]3CC[C@]12C", "viability change, negative = cytotoxic": "2.17% [at 35.3 µM]"}, {"smiles": "Cc1cc(OI)c(C(C)C)cc1-c1cc(C(C)C)c(OI)cc1C", "viability change, negative = cytotoxic": "0.329% [at 35.3 µM]"}, {"smiles": "CCCCCCCCCOC(C)=O", "viability change, negative = cytotoxic": "0.129%"}, {"smiles": "O=C(CCCN1CCN(c2ccc(F)cc2)CC1)NC1c2ccccc2CSc2ccccc21", "note": "(stereo not given)", "viability change, negative = cytotoxic": "-1.94% [at 35.3 µM]"}, {"smiles": "CC1=C(/C=C/C(C)=C\\C=C\\C(C)=C\\C(=O)O)C(C)(C)CCC1", "viability change, negative = cytotoxic": "-0.474%"}, {"smiles": "CCNC(=O)N1CCN(CCCC(c2ccc(F)cc2)c2ccc(F)cc2)CC1", "viability change, negative = cytotoxic": "0.445% [at 35.3 µM]"}, {"smiles": "CCCCN(CCCC)CCCOC(=O)c1ccc(N)cc1", "viability change, negative = cytotoxic": "9.13% [at 35.3 µM]"}, {"smiles": "O=C(O)c1c(O)c(-c2ccccc2)nc2ccccc12", "viability change, negative = cytotoxic": "-1.18% [at 35.3 µM]"}, {"smiles": "COc1cc2c(N3CCN(C(=O)Nc4ccc(OC(C)C)cc4)CC3)ncnc2cc1OCCCN1CCCCC1", "viability change, negative = cytotoxic": "2.13% [at 35.3 µM]"}, {"smiles": "CCn1nc(C)c2c1C(=O)NCC(c1ccc(O)cc1)=N2", "viability change, negative = cytotoxic": "-2.21%"}, {"smiles": "O=C(O)c1cccc(O)c1", "viability change, negative = cytotoxic": "-13.2%"}, {"smiles": "O=C(NCCCN1CCOCC1)c1ccc(Cl)cc1", "viability change, negative = cytotoxic": "3.11% [at 35.3 µM]"}, {"smiles": "Nc1nccs1", "viability change, negative = cytotoxic": "3.72%"}, {"smiles": "Cc1nc2ccccc2s1", "viability change, negative = cytotoxic": "0.956%"}, {"smiles": "CCCOC(=O)c1ccc(N)cc1", "viability change, negative = cytotoxic": "10.2% [at 35.3 µM]"}, {"smiles": "CC1=C(C=O)C(C)(C)CCC1", "viability change, negative = cytotoxic": "1.71%"}, {"smiles": "C[C@@H]1C[C@H]2[C@@H]3CCC4=CC(=O)C=C[C@]4(C)[C@@]3(F)[C@@H](O)C[C@]2(C)[C@H]1C(=O)CO", "viability change, negative = cytotoxic": "-0.766% [at 35.3 µM]"}, {"smiles": "CC(COc1ccc(C(C)(C)C)cc1)OS(=O)OCCCl", "note": "(stereo not given)", "viability change, negative = cytotoxic": "1.8%"}, {"smiles": "CC1CC(O)CC(C)(C)C1", "note": "(stereo not given)", "viability change, negative = cytotoxic": "-11.2%"}, {"smiles": "O=[N+]([O-])c1cccc(S(=O)(=O)NCCNS(=O)(=O)c2cccc([N+](=O)[O-])c2)c1", "viability change, negative = cytotoxic": "0.865% [at 35.3 µM]"}, {"smiles": "O=C(CS)OCCOC(=O)CS", "viability change, negative = cytotoxic": "-19.9%"}, {"smiles": "CCCCCCCCCCCC[N+](C)(C)CCCS(=O)(=O)[O-]", "viability change, negative = cytotoxic": "-7.87%"}, {"smiles": "CCOC(=O)OCC", "viability change, negative = cytotoxic": "3.9%"}, {"smiles": "OCCSc1ccccc1", "viability change, negative = cytotoxic": "-9.8%"}, {"smiles": "CCCCCCCC/C=C\\CCCCCCCC(=O)OC", "viability change, negative = cytotoxic": "0.0273%"}, {"smiles": "Cc1cc(O)c2c(O)c3c(O)cccc3cc2c1", "viability change, negative = cytotoxic": "-2.37% [at 35.3 µM]"}, {"smiles": "N#C/C(=C1/SC[C@@H](c2ccc(Cl)cc2Cl)S1)n1ccnc1", "viability change, negative = cytotoxic": "-7.74% [at 35.3 µM]"}, {"smiles": "O=C(CCCCCCCCC#CI)Oc1ccccc1", "viability change, negative = cytotoxic": "-0.851% [at 35.3 µM]"}, {"smiles": "C[Si]1(C)O[Si](C)(C)O[Si](C)(C)O1", "viability change, negative = cytotoxic": "0.58%"}, {"smiles": "CN1Cc2cc(C(=O)N3CCC(C4CCNCC4)CC3)ccc2N[C@@H](CC(=O)O)C1=O", "viability change, negative = cytotoxic": "1.2% [at 35.3 µM]"}, {"smiles": "Cc1c(C(=O)NN2CCCCC2)nn(-c2ccc(Cl)cc2Cl)c1-c1ccc(Cl)cc1", "viability change, negative = cytotoxic": "2.85% [at 35.3 µM]"}, {"smiles": "NC(=O)N(O)[C@@H]1C=C[C@H](Oc2cccc(Oc3ccc(F)cc3)c2)C1", "viability change, negative = cytotoxic": "8.23%"}, {"smiles": "CCCCC(CC)CNCC(CC)CCCC", "note": "(stereo not given)", "viability change, negative = cytotoxic": "-12.2%"}, {"smiles": "O=C(N[C@@H](c1ccccc1)[C@@H]1CCCCN1)c1cccc(C(F)(F)F)c1Cl", "viability change, negative = cytotoxic": "0.721%"}, {"smiles": "Oc1ccc(Nc2ccccc2)cc1", "viability change, negative = cytotoxic": "4.33%"}, {"smiles": "OCC1CC=CCC1", "note": "(stereo not given)", "viability change, negative = cytotoxic": "0.208%"}, {"smiles": "Cc1ccc(/C=N/n2c(-c3ccccc3)csc2=S)cc1", "viability change, negative = cytotoxic": "-7.8% [at 35.3 µM]"}, {"smiles": "COCCOC", "viability change, negative = cytotoxic": "2.33%"}]}]}
